Test results published in PubChem BioAssay (Tox21).
Several values for one entry are separate records, joined by “and”; a condition that tells them apart may be missing. Equal values may be shown once. Results filed as inconclusive are left out. A structure can be active in one record and inactive in another. Activity calls are given as the source filed them. Unless noted, calls follow the shape of the dose curve; as a rule, active = well fitted curve in the direction sought with a large enough effect in the repeat runs; inconclusive = weak or mixed curves; inactive = no such curve, though single readings can be large; an effect the other way counts as inactive or inconclusive.

What was measured:
[1] = qHTS assay to identify small molecule antagonists of the estrogen related receptor (ERR) signaling pathway from Tox21 library - cell viability counter screen (AID 1224834); also: nearly all actives have a fitted effect of over 30% in size; also: potency is read from the fitted curve at half-maximal effect
In short: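 After 17.5 h of compound exposure at 37 C, ERR cells are incubated with CellTiter-Fluor for 30 min and fluorescence intensity serves as the viability measure.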

[2] = molecular target: Luciferin 4-monooxygenase (Photinus pyralis) (UniProt P08659); assay: qHTS assay to identify small molecule inhibitors of firefly luciferase (AID 1224835); also: nearly all actives have a fitted effect of over 25% in size; also: potency is read from the fitted curve at half-maximal effect
Chain of Luciferin 4-monooxygenase (Photinus pyralis) (P08659 whole entry, looked up): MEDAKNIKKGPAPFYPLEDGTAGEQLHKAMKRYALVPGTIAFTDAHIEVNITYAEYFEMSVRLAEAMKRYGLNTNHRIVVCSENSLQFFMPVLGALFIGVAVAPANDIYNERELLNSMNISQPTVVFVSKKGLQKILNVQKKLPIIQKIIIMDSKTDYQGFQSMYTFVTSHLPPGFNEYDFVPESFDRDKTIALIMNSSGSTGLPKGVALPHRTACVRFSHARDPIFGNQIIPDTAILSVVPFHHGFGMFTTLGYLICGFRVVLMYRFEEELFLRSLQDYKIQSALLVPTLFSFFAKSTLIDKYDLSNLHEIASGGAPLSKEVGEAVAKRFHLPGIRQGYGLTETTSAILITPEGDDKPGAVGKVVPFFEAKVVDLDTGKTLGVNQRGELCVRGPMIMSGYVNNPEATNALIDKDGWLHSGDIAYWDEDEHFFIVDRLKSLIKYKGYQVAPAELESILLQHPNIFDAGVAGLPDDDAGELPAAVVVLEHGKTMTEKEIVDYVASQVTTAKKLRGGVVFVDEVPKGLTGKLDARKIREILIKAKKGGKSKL
In short: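 Quantitative HTS format; KM concentrations of both substrates. Purified P. pyralis FLuc activity quantified from luminescence images.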

[3] = qHTS assay to identify small molecule agonists of the constitutive androstane receptor (CAR) signaling pathway - cell viability counter screen (AID 1224836); also: nearly all actives have a fitted effect of over 45% in size; also: potency is read from the fitted curve at half-maximal effect
In short: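 HepG2 cells stably carrying hCAR and a CYP2B6-2.2kb reporter; 15-concentration compounds plus PK11195 (final 0.75 uM), 23 hr at 37 C/5% CO2. Viability read by CellTiter-Fluor fluorescence.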

[4] = qHTS assay to identify small molecule antagonists of the constitutive androstane receptor (CAR) signaling pathway - cell viability counter screen (AID 1224837); also: nearly all actives have a fitted effect of over 45% in size; also: potency is read from the fitted curve at half-maximal effect
In short: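 Counter screen run in HepG2-CYP2B6-hCAR cells: 4 hr settle, compound titration (15 concentrations) with 50 nM CITCO, 23 hr at 37 C/5% CO2, CellTiter-Fluor fluorescence.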

[5] = molecular target: Nuclear receptor subfamily 1 group I member 3 (Homo sapiens) (UniProt Q14994); assay: qHTS assay to identify small molecule agonists of the constitutive androstane receptor (CAR) signaling pathway (AID 1224839); also: nearly all actives have a fitted effect of over 15% in size; also: potency is read from the fitted curve at half-maximal effect
Chain of Nuclear receptor subfamily 1 group I member 3 (Homo sapiens) (Q14994 whole entry, looked up): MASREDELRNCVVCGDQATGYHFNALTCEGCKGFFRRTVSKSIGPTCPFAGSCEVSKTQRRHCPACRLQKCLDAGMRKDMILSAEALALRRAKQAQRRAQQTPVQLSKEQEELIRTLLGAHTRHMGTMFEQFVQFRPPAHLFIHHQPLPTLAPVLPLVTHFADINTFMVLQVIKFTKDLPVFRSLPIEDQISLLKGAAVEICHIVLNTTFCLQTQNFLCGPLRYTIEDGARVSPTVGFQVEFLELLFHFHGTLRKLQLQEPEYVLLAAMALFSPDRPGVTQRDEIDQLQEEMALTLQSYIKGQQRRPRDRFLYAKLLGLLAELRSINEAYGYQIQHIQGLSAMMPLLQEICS
In short: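 HepG2 cells stably co-transfected with hCAR and a CYP2B6-2.2kb luciferase reporter; compounds at 15 concentrations with 0.75 uM PK11195 present. After 24 hr at 37 C, luciferase read by ONE-Glo luminescence.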

[6] = molecular target: Nuclear receptor subfamily 1 group I member 3 (Homo sapiens) (UniProt Q14994); assay: qHTS assay to identify small molecule antagonists of the constitutive androstane receptor (CAR) signaling pathway (AID 1224838);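 also: HepG2 cells stably expressing hCAR with CYP2B6 luciferase reporter stimulated by CITCO; nearly all actives have a fitted effect of over 40% in size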; also: potency is read from the fitted curve at half-maximal effect
In short: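 Cell line: HepG2 double-stable for hCAR and CYP2B6-2.2kb reporter. Agonist: CITCO, 50 nM final. Compounds: 15 concentrations, 24 h, 37 C. Detection: ONE-Glo luminescence.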

[7] = qHTS assay to identify small molecule antagonists of the estrogen related receptor signaling pathway with the pleiotropic PPARgamma coactivator (PGC) from Tox21 10K library - cell viability counter screen (AID 1224840; active = well fitted cell-killing curve with a large enough effect in the repeat runs, not every such curve was filed as active; also: nearly all actives have a fitted effect of over 40% in size; also: potency is read from the fitted curve at half-maximal effect)
In short: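 Following seeding of 2,000 PGC/ERR cells/well and 6 hours' incubation, test compounds were delivered in DMSO. The plates then sat 17.5 hours at 37 C before a fluorogenic live-cell protease reagent (CellTiter-Fluor) was read after 30 min.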

[8] = qHTS assay to identify small molecule agonists of the estrogen related receptor signaling pathway with the pleiotropic PPARgamma coactivator (PGC) from Tox21 10K library (AID 1224842); also: nearly all actives have a fitted effect of over 15% in size; also: potency is read from the fitted curve at half-maximal effect
In short: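 PGC/ERR reporter cells (NTP line) were seeded 2,000 per well, rested 6 h at 37 C/5% CO2, then pin-dosed with compounds in DMSO for 18 h at 37 C; luciferase read by One-Glo luminescence after 30 min at room temperature.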

[9] = qHTS assay to identify small molecule antagonists of the estrogen related receptor signaling pathway with the pleiotropic PPARgamma coactivator (PGC) from Tox21 10K library (AID 1224841; call rule not given here; also: actives are mostly falling curves and most rising ones were filed inactive; nearly all actives have a fitted effect of over 50% in size; also: potency is read from the fitted curve at half-maximal effect)
In short: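 qHTS antagonist format: PGC/ERR cells, 2k/well, compound in DMSO by pin transfer after 6 h attachment, 18 h treatment at 37 C, One-Glo luminescence read at 30 min.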

[10] = qHTS assay to identify small molecule agonists of the estrogen related receptor signaling pathway with the pleiotropic PPARgamma coactivator (PGC) (AID 1224823)
In short: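 Steps: plate PGC/ERR cells at 2,000 cells/well; incubate 6 h, 37 C/5% CO2; pin-transfer compounds (DMSO); incubate 18 h, 37 C; add One-Glo; 30 min RT; read luminescence.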

Measured: Potency

OC(CCl)CCl
inactive: [1] | [2] | [3] | [4] | [5]

O=C1OC2(c3cc(Br)c(O)c(Br)c3Oc3c2cc(Br)c(O)c3Br)c2c(Cl)c(Cl)c(Cl)c(Cl)c21
inactive: [6] | [5] | [8]
active: [1] 6.12 µM and 18.6 µM | [2] 40 µM and 24.2 µM | [3] 13.7 µM and 37.1 µM | [4] 19.4 µM and 33.1 µM | [7] 4.86 µM and 29.5 µM

Cc1ccc2c(n1)Oc1ccc(C(C)C(=O)OCC(=O)N(C)C)cc1C2 (stereo unspecified)
active: [2] 17.4 µM and 15.5 µM | [5] 11.9 µM
not listed: [7] | [10]
inactive: all other assays above

O=C(O)c1ccccc1Nc1cccc(C(F)(F)F)c1
inactive: [1] | [2] | [3] | [4] | [6] | [5]

Cc1c(OCC(F)(F)F)ccnc1CS(=O)c1nc2ccccc2[nH]1 (stereo unspecified)
active: [5] 30.6 µM and 11.9 µM
35.6 µM (active) and inactive: [2]
not listed: [8] | [9]
inactive: all other assays above

CC(C)Oc1ccc2c(=O)c(-c3ccccc3)coc2c1
active: [2] 1.38 µM and 1.55 µM | [5] 1.5 µM and 2.11 µM | [8] 2.66 µM and 2.98 µM
not listed: [9] | [10]
inactive: all other assays above

COC(=O)c1ccccc1
inactive: [1] | [2] | [3] | [4]

Cn1cnc([N+](=O)[O-])c1Sc1ncnc2nc[nH]c12
active: [3] 6.82 µM
inactive: [10] | [2] | [5]
24.2 µM (active) and inactive: [8]

O=CCCCC=O
not listed: [7] | [10]
inactive: all other assays above

CC(C(=O)O)c1cccc(C(=O)c2ccccc2)c1 (stereo unspecified)
inactive: [10] | [1] | [3] | [4] | [9] | [8]

CC(=O)Oc1ccccc1C(=O)Nc1ncc([N+](=O)[O-])s1
active: [1] 14 µM and 18.8 µM | [2] 1.29 µM and 3.09 µM | [3] 19.7 µM and 21.1 µM | [4] 24.8 µM and 23.7 µM | [5] 556 nM and 473 nM

Nc1ccc(Nc2ccccc2)cc1
inactive: [3] | [4] | [6] | [7]
active: [1] 54.5 µM and 27.3 µM | [2] 79.7 µM

OC1CCCCCCCCCCC1
not listed: [8] | [9] | [10]
inactive: all other assays above

Nc1ccc(S(=O)(=O)Nc2cnc3ccccc3n2)cc1
inactive: [1] | [2] | [3] | [4] | [6] | [7]

C=CC(C)(CCC=C(C)C)OC(C)=O (stereo unspecified)
not listed: [8] | [9] | [10]
inactive: all other assays above

C[C@]12CC[C@H]3[C@@H](CCC4=CC(=O)CC[C@@]43C)[C@@H]1CC[C@@H]2C(=O)CO
not listed: [7] | [9] | [10]
inactive: all other assays above

c1cc(N(CC2CO2)CC2CO2)ccc1OCC1CO1 (stereo unspecified)
active: [1] 48.6 µM | [3] 61.1 µM | [4] 54.5 µM | [6] 68.6 µM | [8] 9.7 µM
inactive: [2] | [5] | [9]

CCCCC(CC)COC(=O)c1ccc(N(C)C)cc1 (stereo unspecified)
inactive: [1] | [2] | [3] | [4] | [6]
24.5 µM (active) and inactive: [5]

CCCCC(CC)COCC1CO1 (stereo unspecified)
not listed: [9] | [10]
inactive: all other assays above

Nc1ncn([C@@H]2O[C@H](CO)[C@@H](O)[C@H]2O)c(=O)n1
active: [3] 5.96 µM | [4] 4.86 µM | [9] 2.73 µM and 7.5 µM
not listed: [1] | [6]
inactive: all other assays above

CC(C)OC=O
not listed: [9] | [10]
inactive: all other assays above

COc1c(Cl)c(Cl)c(Cl)c(Cl)c1Cl
not listed: [5] | [9] | [10]
inactive: all other assays above

Cc1c(C(N)=O)cc([N+](=O)[O-])cc1[N+](=O)[O-]
not listed: [8] | [9] | [10]
inactive: all other assays above

c1ccncc1
not listed: [8] | [9] | [10]
inactive: all other assays above

Cc1cccc(N(C)C(=S)Oc2ccc3ccccc3c2)c1
inactive: [1] | [2] | [3] | [4]
active: [5] 27.3 µM and 26.6 µM

CCCCC/C=C/C=C/C=O
not listed: [9] | [10]
inactive: all other assays above

CCCC(=O)O
not listed: [9] | [10]
inactive: all other assays above

CCC(C)CO (stereo unspecified)
not listed: [7] | [9] | [10]
inactive: all other assays above

Cc1ccc(C)c(O)c1C
not listed: [8] | [9] | [10]
inactive: all other assays above

CCCCCCCCCC(=O)OC
not listed: [8] | [9] | [10]
inactive: all other assays above

c1ccc2cc(Nc3ccc(Nc4ccc5ccccc5c4)cc3)ccc2c1
not listed: [7] | [10]
inactive: all other assays above

Cc1cccc(C(=O)O)c1
not listed: [9] | [10]
inactive: all other assays above

Brc1cc(Oc2cc(Br)c(Br)c(Br)c2Br)c(Br)c(Br)c1Br
inactive: [1] | [2] | [3] | [4] | [6] | [5]

c1ccc2c(c1)c1cccc3ccc4cccc2c4c31
inactive: [1] | [2] | [3] | [4] | [6]
active: [5] 13.6 µM and 27.3 µM

Cc1cccc([N+](=O)[O-])c1C
not listed: [8] | [9] | [10]
inactive: all other assays above

C[C@]12CCC(=O)C=C1CC[C@@H]1[C@@H]2C(=O)C[C@@]2(C)[C@H]1CC[C@]2(O)C(=O)CO
inactive: [1] | [2] | [3] | [4] | [5]

O=[N+]([O-])c1ccc2c(c1)Cc1ccccc1-2
active: [5] 54.4 µM
not listed: [8] | [9] | [10]
inactive: all other assays above

O=C(/C=C/c1ccccc1)OCc1ccccc1
active: [2] 17.8 µM and 9.77 µM | [5] 29.8 µM
not listed: [8] | [10]
inactive: all other assays above

CCCCc1oc2ccccc2c1C(=O)c1cc(I)c(OCCN(CC)CC)c(I)c1
active: [1] 48.9 µM and 29.8 µM | [4] 43.6 µM | [7] 43.6 µM
inactive: [10] | [2] | [9] | [8]

O=C(OCc1ccccc1)c1ccccc1O
active: [2] 17.7 µM and 12.6 µM
inactive: [3] | [4]

CCOCCOCCO
inactive: [1] | [2] | [3] | [4] | [8]

Cc1ncc[nH]1
inactive: [1] | [2] | [3] | [4] | [7]

CCCCOCCOCCO
inactive: [1] | [2] | [3] | [4] | [7]

CCCCC(CC)COP(=O)(OCC(CC)CCCC)OCC(CC)CCCC (stereo unspecified)
inactive: [2] | [3] | [4] | [6] | [5] | [7]

CC(=O)c1ccccn1
inactive: [1] | [2] | [3] | [4] | [5] | [7]

Nc1ncnc2nc[nH]c12
active: [8] 54.5 µM
not listed: [6] | [9] | [10]
inactive: all other assays above

CCCCNS(=O)(=O)c1ccccc1
inactive: [2] | [3] | [4]

C/C=C/C(=O)O
inactive: [1] | [2] | [3] | [4] | [7] | [8]

O=C(Nc1ccc([N+](=O)[O-])cc1Cl)c1cc(Cl)ccc1O
active: [2] 399 nM and 301 nM | [3] 6.86 µM and 4.61 µM | [4] 5.45 µM and 3.26 µM | [5] 1.54 µM and 820 nM
inactive and 4.11 µM (active): [6]

NC=O
inactive: [1] | [2] | [3] | [4] | [8]

OCCO
inactive: [2] | [3] | [4] | [6] | [5] | [7]

Clc1nc(Cl)c(Cl)c(Cl)c1Cl
not listed: [6] | [7] | [10]
inactive: all other assays above

CN(C)c1nc(N(C)C)nc(N(C)C)n1
inactive: [1] | [2] | [3] | [4] | [7]
